# Reference: PubChem BioAssay AID463173 (ICCB-Longwood Screening Facility, Harvard Medical School, 2010)
# Screen size: about 52,000 compounds; about 4,300 (8.3%) were called active. The sample as a whole holds a higher share of actives than the screen did. Unmarked numbers belong to inactive results. Cut-off read from the data, not from the text of the source: active = survival mostly below about 52% (no sharp cut-off); inactive = mostly above about 56%.
# Tested on: DeltatarO mutant
# Test: growth inhibition of S. aureus wild type versus tarO mutant, primary screen, teichoic acid synthesis inhibitors, RN4220, OD600 (AID 463173)
# Conditions: OD600, 18 h, hits give low values, screened at 18.75 µg/mL (by protocol)
row,SMILES,survival
1,COc1ccc(C(=O)N2CC(=O)Nc3ccc(F)cc3C2c2ccc(F)cc2)c(OC)c1 (stereo not given),58%
2,Cc1ccc(C)c(NC(=O)C2CCN(c3nn4c(=O)cc(C)nc4s3)CC2)c1,106%
3,CCN(C(=O)CSc1nc(-c2ccccc2)no1)c1cccc(C)c1,-3% (active)
4,CC(=O)c1cccc(NC(=O)c2ccc(Cl)c(S(=O)(=O)N3CCOCC3)c2)c1,73%
5,Cc1c(C(=O)N(Cc2ccc(N(C)C)cc2)Cc2ccco2)oc2cc(Br)ccc12,68%
6,CC(C)C1N=C2c3ccccc3N=C(SCC(=O)NCc3ccc(F)cc3)N2C1=O (stereo not given),73%
7,CCOc1ccccc1C(=O)Nc1cccc(-c2nc3ccccc3s2)c1,41% (active)
8,CC(=O)N1c2ccccc2C(=O)C1N1CCN(c2ccc(F)cc2)CC1 (stereo not given),94%
9,COc1ccc(-c2cc3ncc(C(=O)c4cc([N+](=O)[O-])ccc4O)cn3n2)cc1,33% (active)
10,COc1ccc(/C=C/c2nc3ccccc3c(=O)n2-c2cccc(C(F)(F)F)c2)cc1,91%
11,COc1ccc(OC)c(CNCc2c(C(=O)O)n(Cc3cccc(F)c3)c3cc(OC)ccc23)c1,-1% (active)
12,Clc1ccc(CCNC(c2nnc(-c3ccccc3)o2)c2ccccc2Cl)cc1 (stereo not given),-3% (active)
13,CCc1cc2c(cc3c(=O)n(CC(=O)N4CCCCC4)nc(CC)n32)s1,77%
14,CCOCCCNC(=O)c1ccc(-n2c(-c3ccccc3)cc3c2CCCCC3)cc1,49%
15,COC(=O)c1ccc(C(=O)OC)c(NC(=O)c2cc3nc(-c4ccc(C)cc4)cc(C(F)(F)F)n3n2)c1,83%
16,Cc1ccc(CCNC(=O)c2sc3ncccc3c2-n2c(C)ccc2C)cc1,64%
17,COc1ccccc1N1CCN(C(=O)c2cn(C)c3ccc(S(=O)(=O)N(C)C4CCCCC4)cc3c2=O)CC1,83%
18,Cc1c(Cl)cccc1Nc1nc(N)nc(CSc2nc3ccccc3s2)n1,24% (active)
19,COc1ccc(N(CC(=O)N2CCc3ccccc3C2)S(=O)(=O)c2ccccc2)cc1,58%
20,Cc1nc2sc(C(=O)N(C)Cc3ccccc3)c(NC(=O)c3ccccc3)c2c(C)c1Cl,60%
21,Cc1cc(C)c2oc(C(=O)Nc3c(C(=O)Nc4ccccc4)oc4ccccc34)cc(=O)c2c1,51% (active)
22,CCOc1cccc(CC(=O)NCc2ccc3c(c2)CCN3C(=O)c2cccc(C)c2)c1OCC,54%
23,Cc1cccc(C(=O)NCc2nc3ccccc3n2Cc2ccccc2Cl)c1,106%

row,SMILES,survival
1,O=C(CCN1N=C(c2ccccc2)CCC1=O)NCCc1ccc(Cl)cc1,122%
2,O=C(c1ccccc1F)N1c2nc(-c3ccco3)nn2C2(CCCCC2)[C@@H]2CCCC[C@@H]21,69%
3,O=C1c2[nH]nc(-c3ccccc3O)c2C(c2cccc(OCc3ccccc3)c2)N1CCO (stereo not given),67%
4,Cc1cccc2nc(-c3ccccn3)c(Nc3ccccc3)n12,24%
5,COC(=O)c1cc2oc3ccccc3c2n1Cc1ccc(C)cc1,93%
6,CCOc1ccc(CCNC(=O)c2cnc3sc(N(CC)CC)nn3c2=O)cc1OCC,122%
7,CCOC(=O)c1cccc(NC(=O)c2cc3ccccn3n2)c1,124%
8,O=C(NCCCN1CCN(c2ccccc2F)CC1)C1COc2ccccc2C1 (stereo not given),92%
9,O=C(NCc1ccc(F)cc1)c1cc(-c2ccc(Cl)cc2)n[nH]1,85%
10,Cc1nc2ccc(S(=O)(=O)CCC(=O)Nc3ccc(C)c(C)c3)cc2s1,107%
11,COc1cccc(CN(C(=O)COc2ccc(Cl)c(C)c2)C2CCS(=O)(=O)C2)c1 (stereo not given),71%
12,Cc1ccccc1-c1noc(C(C)NC(=O)c2ccco2)n1 (stereo not given),79%
13,O=C(Nc1nc2ccc(F)cc2s1)c1nc(S(=O)(=O)Cc2ccccc2F)ncc1Cl,80%
14,Cc1cccc(C)c1NC(=O)CN(C)S(=O)(=O)c1ccc2c(c1)n(C)c(=O)c(=O)n2C,89%
15,COc1ccc(Nc2nc3c(S(=O)(=O)c4ccccc4)nnn3c3ccc(Cl)cc23)cc1OC,117%
16,COc1ccccc1Nc1nn2c(=O)c3ccc(C(=O)N4CCCCC4)cc3nc2s1,71%
17,Cc1cc(Br)ccc1NC(=O)CN1C(=O)c2cccnc2Sc2ccccc21,90%
18,O=C(c1ccc(F)cc1)n1nc(-c2ccccc2)nc1NCc1ccc(F)cc1,30% (active)
19,CCOC(=O)c1c(NC(=O)COc2ccc(OC)cc2)sc(C(=O)N(CC)CC)c1C,3% (active)
20,COC(=O)c1ccccc1NC(=O)Cn1c(=O)cc(-c2ccccc2)c2c(C)nn(C)c21,89%
21,O=C(Nc1ccccc1F)c1ccc(-c2ccccc2)s1,81%
22,COc1ccc(Nc2c(-c3ccc(Cl)cc3)nc3cnccn23)cc1OC,58%
23,Oc1c(C(c2ccccc2F)N2CCOCC2)sc2nc(-c3ccco3)nn12 (stereo not given),80%

row,SMILES,survival
1,Cc1nc2c(-c3ccccc3)c(C)nn2c(C)c1CCC(=O)NCc1ccc(F)cc1,94%
2,Cc1cccc2sc(N(Cc3cccnc3)C(=O)CCc3ccccc3)nc12,117%
3,CC1=C(C(=O)OCC2CCCCC2)C(c2ccc(Cl)cc2Cl)CC(=O)N1 (stereo not given),82%
4,CN(C)CCNC(=O)C(=O)NCC(c1ccc2c(c1)OCO2)N1CCOCC1 (stereo not given),69%
5,CCN(CC)c1ccc(NC(=O)C(Cc2ccccc2)NS(=O)(=O)c2ccc(Br)s2)c(C)c1 (stereo not given),117%
6,Cc1ccccc1NC(=O)CN(c1ccc(Cl)cc1Cl)S(=O)(=O)c1ccccc1,44%
7,Cc1noc(NS(=O)(=O)c2ccc(NC(=O)c3ccc(Br)cc3)cc2)c1C,74%
8,CCOC(=O)Cn1c(=O)n(-c2ccccc2OC)c2nc(-c3ccc(C(C)C)cc3)nc(C(N)=O)c21,86%
9,COc1ccccc1N1CCN(S(=O)(=O)c2ccc(S(=O)(=O)NC3CCCC3)cc2)CC1,55% (active)
10,CCc1ccccc1NC(=O)Cn1c(SCc2ccc(F)cc2)nc2ccncc21,36% (active)
11,CCCCNC(=O)CCC(=O)NNc1nc2ccccc2c2nc(-c3ccccc3)nn12,78%
12,COc1ccc(N2CCN(C(=O)Cc3noc4ccc(C)cc34)CC2)cc1,42% (active)
13,Cc1cccc(N2CCN(C(=O)c3cnn(-c4ccc(F)cc4F)c3C3CCN(C(=O)OC(C)(C)C)CC3)CC2)c1C,82%
14,Cc1cc(-c2ccccc2)nc2cc(C(N)=O)nn12,71%
15,O=C(Nc1nnc(S(=O)(=O)N2CCCCC2)s1)c1ccc(Cl)cc1,37% (active)
16,CCOc1ccc(NC(=O)c2oc3ccccc3c2NC(=O)c2ccc(OC)cc2OC)cc1,51%
17,CCNC(=S)N1CCC(C(=O)c2ccc(Cl)cc2)CC1,84%
18,CCc1ccc(C2=C(C)C(N3CCC(C(=O)NCc4ccccc4)CC3)=NS2(=O)=O)cc1,89%
19,Cc1cccc(C)c1OCCn1c(C2CC(=O)N(c3cccc(Cl)c3)C2)nc2ccccc21 (stereo not given),57%
20,CCC(Oc1ccccc1)C(=O)Nc1nnc(S(=O)(=O)N(CC)CC)s1 (stereo not given),104%
21,Cc1ccc(N2CCN(c3nc4ccccc4c4nnc(C)n34)CC2)c(C)c1,101%
22,COc1ccc(C)cc1NC(=O)C1COc2ccccc2C1 (stereo not given),83%
23,O=C(Cn1c(-c2cccs2)cc2cc(F)ccc21)NCCc1ccc(Cl)cc1,91%

row,SMILES,survival
1,CCN(CC)c1ncnc(Cl)c1Cc1ccc(OC)cc1,105%
2,Cc1ccc(-n2nc(CO)c(C(=O)NCCO)n2)cc1,82%
3,Cc1ccc(S(=O)(=O)N2CCCc3cc(NS(=O)(=O)c4cccc(Cl)c4)ccc32)cc1,68%
4,Cc1ccc(NC(=O)c2c(C)oc3ccc(O)c(CN4CCCC4)c23)c(C)c1,67%
5,O=C(NCc1ccccc1Cl)c1c2c(nc3ccccc13)C(=O)N(C1CCCCC1)C2,92%
6,CCC1CCCCN1CCCNC(=O)c1cc2c(Cl)nc3ccc(C)cc3c2s1 (stereo not given),67%
7,O=C(Nc1ccc(Cl)cc1)N1CCC(c2ccccc2)C1 (stereo not given),67%
8,CCOc1ccc(NCc2n[nH]c(=S)n2-c2ccc(C)cc2)cc1,90%
9,Cc1ccc(S(=O)(=O)c2cn(C)c3cc(N4CCCC4)c(F)cc3c2=O)c(C)c1,67%
10,COC(=O)c1ccc(NC(=O)CSc2nnc3c4ccccc4n(C(C)C)c3n2)cc1,52%
11,COc1ccccc1N1CCN(C(=O)C2CCCN(S(=O)(=O)c3ccc4c(c3)CCCN4C(C)=O)C2)CC1 (stereo not given),88%
12,Cc1oc2c(c1C(=O)NCCO)CCCC2,85%
13,CCc1ccccc1N1CC(c2nc3ccccc3n2CCCOc2ccc(Cl)cc2)CC1=O (stereo not given),41% (active)
14,Cc1cc(C)c(S(=O)(=O)Nc2ccc(-c3ccc(N4CCCCCC4)nn3)cc2)c(C)c1,84%
15,CCc1cccc(NC(=O)c2ccc(NC(=O)N3CCSc4ncccc43)cc2)c1,-1% (active)
16,COc1ccc(-c2nc(C)c(CCNC(=O)c3cccs3)s2)cc1,61%
17,CC1CCN(C(=O)c2cccc(Cl)c2)CC1,93%
18,COc1cc(C(=O)Nc2ccc(NC(=O)c3ccc(C(C)(C)C)cc3)cc2)cc(OC)c1OC,132%
19,CCOc1ccccc1C(=O)N(Cc1ccco1)Cc1ccco1,73%
20,CC(=O)c1cccc(NC(=O)CCn2nc(C)c(S(=O)(=O)N3CCCCC3)c2C)c1,134%
21,Cc1cc(C)c(NC(=O)C2CCN(c3nnc(C)c4c(C)n(-c5ccccc5)nc34)CC2)c(C)c1,52% (active)
